# Screens: PubChem, National Center for Advancing Translational Sciences (NCATS)
# HTT promoter inh – HTT promoter inhibition | Potency, µM (doses to about 57.5 µM), inactives show at the top dose activity change, negative = inhibition, hits mostly inhibitors | HEK293 HTT promoter firefly luciferase reporter, 24 h | 48,000 compounds, 0.93% hits | AID 1508623; note: potency is the fitted concentration of half-maximal effect; nearly all actives have a fitted effect of over 50% in size
#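 HEK293 Fluc reporter, 2,500 cells/well, 24 h pre-culture; cpds up to 57.5 uM final, 24 h 37 degrees C; Dual-Glo, 10 min RT; normalized vehicle = 0%, zero RLU = -100%.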
# NTMT1 inhibitor – NTMT1 methyltransferase inhibition; Q9BV86; NTMT1 MTase-Glo SAH luminescence, purified enzyme; Potency, µM (series often up to 114 µM), inactives show at the highest dose activity change, negative = inhibition, most hits filed as inhibitors; 59,000 compounds, 2.5% hits;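 note: potency is the fitted concentration of half-maximal effect; plate controls were DMSO vehicle for no effect and no enzyme for full effect; nearly all actives have a fitted effect of over 65% in size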
# Target sequence (Q9BV86 whole entry, looked up): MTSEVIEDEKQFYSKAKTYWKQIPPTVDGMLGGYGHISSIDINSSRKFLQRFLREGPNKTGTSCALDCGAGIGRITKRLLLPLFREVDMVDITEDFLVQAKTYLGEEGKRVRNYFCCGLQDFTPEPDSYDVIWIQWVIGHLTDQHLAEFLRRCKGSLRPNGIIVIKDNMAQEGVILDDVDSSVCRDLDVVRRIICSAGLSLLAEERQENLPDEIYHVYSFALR
# OvCa metastasis – ovarian cancer metastasis inhibition, 3D TME model; 46,000 compounds, 0.1% hits; SKOV3ip1-GFP adhesion/invasion on 3D omental model, fluorescence; Potency, µM (top dose mostly 45.8 µM), inactives show at the top dose activity change, negative = inhibition, most hits filed as inhibitors;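 note: potency is the fitted concentration of half-maximal effect; plate controls were DMSO wells for no effect and tomatine positive control wells for full effect; nearly all actives have a fitted effect of over 65% in size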
#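 Primary human omental fibroblast/mesothelial 3D culture pre-formed 48 h. SKOV3ip1-GFP cells added with compounds (0.36-46 umol/L), incubated 2 h RT/16 h 37 C, fixed; GFP cells quantified at 488/509 nm.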
# GPR32 ag – agonists of human resolvin D1 receptor DRV1 (GPR32) | CHO-K1 GPR32 beta-arrestin PathHunter luminescence, 90 min; zero percent set by DMSO-only wells | activation, % at 76.9 µM | 48,000 compounds, 2.5% hits | AID 1346428;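 active = activation of at least 60% and not above a set upper limit, about 1 call in 100 departs from these limits; inconclusive = activation of 40% to 60%, or above that upper limit; inactive = activation under 40%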; note: 0% is about no effect
# Target sequence (O75388 whole entry, looked up): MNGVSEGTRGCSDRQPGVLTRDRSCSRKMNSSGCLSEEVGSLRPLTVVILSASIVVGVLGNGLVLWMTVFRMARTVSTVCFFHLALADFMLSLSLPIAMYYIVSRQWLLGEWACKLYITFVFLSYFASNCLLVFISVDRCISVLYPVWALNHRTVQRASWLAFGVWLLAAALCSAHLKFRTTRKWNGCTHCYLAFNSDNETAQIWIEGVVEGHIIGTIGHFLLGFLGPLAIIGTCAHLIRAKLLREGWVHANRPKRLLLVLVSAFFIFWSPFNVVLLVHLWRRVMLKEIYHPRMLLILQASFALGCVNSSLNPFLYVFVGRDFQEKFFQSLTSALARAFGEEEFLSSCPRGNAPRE
#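 PathHunter enzyme-fragment complementation, CHO-K1 GPR32 stable line; 2,500 cells/well, overnight attach; cpd 90 min 37 °C 5% CO2; detection reagent 1 h RT; chemiluminescence. DMSO = EC0.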
# HTT-AS act – activators of huntingtin-antisense promoter activity | HEK293 HTT-AS promoter firefly luciferase reporter, 24 h; response scale: percent change from vehicle, -100% = no light | 48,000 compounds, 0.24% hits | Potency, µM (titrated, usually from 57.5 µM), without a hit: at the highest dose activity change, positive = activation, usual class: activators; note: potency is the fitted concentration of half-maximal effect; nearly all actives have a fitted effect of over 55% in size
#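 HEK293 cells carrying firefly luciferase reporters were seeded at 2,500 per well in Opti-MEM and cultured for 24 h. They were then treated with compounds at up to 57.5 uM final for 24 h at 37 degrees C before Dual-Glo luminescence readout.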
# * hit, by the source's call; i = inactive; u = inconclusive; x = no result shown; ! = not confirmed by another sample; [ ] = dose if it differs, or a comment. Only some compounds are listed: those with a hit (about 4.5% of all), similar ones and a draw of the others. Unless noted, calls come from the whole dose curve; as a rule, active = well fitted curve in the direction sought with a large enough effect; inconclusive = small, poorly fitted or top-dose-only effect, or another doubt; inactive = no such curve, though single readings can be large; an effect the other way counts as inactive or inconclusive.
SMILES,HTT promoter inh,NTMT1 inhibitor,OvCa metastasis,GPR32 ag,HTT-AS act
CCc1ccc(CN2CCc3nc(Nc4ccc5c(c4)OCCO5)ncc3C2)cc1,-38%,89µM*,-3%,-22,-17%
Fc1cc(Nc2nc(-c3ccncc3)nc3ccccc23)ccc1N1CCNCC1,x,10µM*,x,x,x
COc1ccc(CNC(=O)c2cc(-c3cccc(Cl)c3)on2)cc1,x,x,6%,66*,x
CCc1ccccc1NC(=O)c1ccc2[nH]c(C)c(C)c2c1,54%,-2%,i,7,8.9µM*
COc1ccc2c(NC(=O)Nc3cccc(C(F)(F)F)n3)ccnc2c1,x,-4%[57.5 µM],x,x,x
Nc1ncnc2c1ncn2[C@@H]1O[C@@H](CO)[C@H](O)[C@H]1O,24%[25.2 µM],-27%[57.5 µM],0%,x,u
COc1ccc2nc3oc(C(=O)NCc4ccccc4OC)cc3cc2c1,23%,-29%,-6%,13,14%
COc1ccc(C2Nc3ccccc3C(=O)N2Cc2ccc(C(F)(F)F)cc2)cc1COc1ccc(NC(C)=O)cc1 (stereo not given),x,33%,x,x,x
Cc1cc(OI)c(C(C)C)cc1-c1cc(C(C)C)c(OI)cc1C,11%,18µM*,x,18,-4%
COc1ccc(N(C)S(=O)(=O)c2ccc3c(c2)CCN3C(=O)CCC(=O)O)cc1,-12%,4%,i,-1,-24%
Cc1noc(C)c1-c1ccc2ncnc(NCc3ccc(F)cc3)c2c1,x,11%,x,x,x
CCOc1ccccc1NC(=O)CN(C)S(=O)(=O)c1ccc(C(=O)N2CCOCC2)s1,-18%,-2%,16%,5,1%
CCC1CCc2nc3sc(C(=O)Nc4ccc(C)cc4C)c(N)c3cc2C1 (stereo not given),-10%,-3%,34%,69*,-10%
CC(CC(=O)NCc1ccc(Cl)cc1Cl)CC1=NS(=O)(=O)c2ccccc2N1 (stereo not given),u,15%,i,66*,-30%
O=C(Nc1cccc(Cl)c1)C1CCN(S(=O)(=O)Cc2ccccc2)CC1,x,x,i,115*,x
COc1ccc(CNC(=O)Cn2ncc3c(=O)oc4ccccc4c32)c(OC)c1,-5%,-24%,i,0,2%
COc1ccc(N(CC(=O)N2CCc3ccccc3C2)S(=O)(=O)c2ccccc2)cc1,-18%[11.5 µM],-7%,-1%,1,-13%
O=c1cc(COc2ccccc2Cl)nc2scc(-c3ccccc3)n12,-8%,2%,4%,86*,-10%
COC(=O)c1c(NC(=O)c2ccccc2C(=O)O)sc2c1CCCC2,2%,u,2%,-4,-5%
Cc1ccc(Cn2nnc(C(=O)Nc3ccc(F)c(F)c3)c2N)cc1,-17%,-9%,i,-13,-4%[11.5 µM]
C[n+]1c2cc(N)ccc2cc2ccc(N)cc21 (tested in a mixture with another compound),-29%,40µM*,x,15,-39%
Cc1cccc(NC(=O)c2sc3nc(-c4cc5ccc(O)cc5oc4=O)[nH]c(=O)c3c2C)c1,-14%,7.1µM*,-1%,2,-21%
CC(=O)O[C@H]1C(=O)[C@@]2(C)C([C@H](OC(=O)c3ccccc3)[C@]3(O)C[C@H](OC(=O)[C@H](O)[C@@H](NC(=O)c4ccccc4)c4ccccc4)C(C)=C1C3(C)C)[C@]1(OC(C)=O)CO[C@@H]1C[C@@H]2O (stereo not given in full),-18%,12%,8%,-6,-29%
Cc1ccc(NC(=O)C2CCC(CNS(=O)(=O)c3cccc4nsnc34)CC2)c(C)c1 (stereo not given),-5%,-1%,1%,-12,2%[11.5 µM]
O=C(CS(=O)(=O)c1cccc2nsnc12)N1CCN(c2ccccc2)CC1,3%,-1%,-3%,-5,-10%
SMILES,HTT promoter inh,NTMT1 inhibitor,OvCa metastasis,GPR32 ag,HTT-AS act
COc1ccc(CCNC(=O)CCc2c(C)nc3cc(-c4cccc(F)c4)nn3c2C)cc1OC,u,89µM*,-25%,-6,-51%
CCOC(=O)CC(NC(=O)CCc1c(C)nc2cc(-c3ccccc3)nn2c1C)c1ccc(C)cc1 (stereo not given),2.5µM*,-1%,13%,-2,-80%
C=Cc1ccc(Cn2c(C)c(CNCc3ccccc3C)c(C(=O)O)c2C)cc1,-5%,u,0%,27,-26%
CC(=O)Nc1ccc(S(=O)(=O)NCC2CCC(C(=O)NCCCOC(C)C)CC2)cc1 (stereo not given),18%,1%,i,-7,-2%
CCOC(=O)N1CCc2c(sc(NCc3cccs3)c2C(=O)Nc2ccc(OC)cc2OC)C1,7.9µM*,11%,-1%,1,-91%
CC(C)(C)c1ccc(C(=O)NNc2ncnc3c2cnn3-c2ccccc2)cc1,-25%,10%,-34%,104*,-8%
O=C(Cn1c(=O)n(Cc2ccc(F)cc2)c(=O)c2sc3ccccc3c21)NCc1ccccc1Cl,-8%,89µM*,1%,0,-1%
NC(Cc1c[nH]c2ccccc12)C(=O)NC(CCC(=O)O)C(=O)O (stereo not given),x,2%[57.5 µM],x,x,x
CC(C)=CCC/C(C)=C/CC/C(C)=C/CSc1ccccc1C(=O)O,x,50µM*,x,x,x
COc1ccc(OC(=O)N(CC(=O)O)Cc2ccc(OCCc3nc(-c4ccccc4)oc3C)cc2)cc1,-6%,-6%[57.5 µM],x,u,-10%
Cc1cccc(CNc2ncnc3ccc(-c4ccc5c(c4)OCO5)cc23)c1,x,5%[57.5 µM],x,x,x
CCOc1ccc(CCNC(=O)CCCn2c(=O)c3cccn3c3ccccc32)cc1,-20%,u,i,-15,-20%
Cc1cccc(C(=O)Nc2ccc3oc(-c4cccc5c(Br)cccc45)nc3c2)c1,-11%,-1%,-11%,16,1%
COC(=O)c1ccc(=O)c2nc3/c(=C/O)c(O)cc(=O)c3[nH]c12,x,35µM*,x,x,x
O=C(COc1ccc(Cl)cc1)NCCc1csc(-c2ccc(C(F)(F)F)cc2)n1,-23%,u,4%,-19,-30%
O=c1sn(-c2cccc3ccccc23)c(=O)n1Cc1ccccc1,x,13µM*,x,x,x
O=C(NC1CC(=O)N(c2ccc(Cl)cc2)C1)c1ccc2c(c1)OCO2 (stereo not given),11%,2%,i,2,-21%
CCOc1ccc(NC(=O)CN2CCSc3ccc(S(=O)(=O)N4CCCC4)cc32)cc1,25µM*,-7%,i,0,-39%
O=S(=O)(Nc1cccc(Cl)c1)c1ccc2[nH]c3c(c2c1)CCCCCC3,u,-5%,0%,62*,-37%
CC(C)Oc1ccc(CNC(=O)Nc2ccc3c(c2)N(C)C(=O)c2ccccc2S3)cc1,25µM*,-3%,u,-15,-50%
CC(C)N1CCc2c(sc(NC(=O)C(F)F)c2-c2nc3ccccc3s2)C1,x,-1%,x,x,x
